PubChem BioAssay AID1159580 (chemical genetic matrix, 2015)
Where “and” joins values, the source holds several entries; their conditions need not be identical. Equal entries are not always repeated. Screen size: about 5,500 compounds; about 2,000 (36%) were called active. Roughly 18% stayed inconclusive and do not appear here. Rule as the data show it: active = normalized growth mostly below about 0.91 (no sharp cut-off); inconclusive = no clear call, values can overlap the other calls; inactive = mostly above about 0.92. Some of the results follow.

Assay: chemical genetic growth profiling, strain panel (AID 1159580);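 also: tested at 20 µM; growth read once vehicle control cultures reached saturation at 30 °C; 1 = growth at the plate median or of vehicle wells; lower values mean less growth of the strain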
Settings: growth OD

Measured: normalized growth

CN(C)CCOC(=O)COc1ccc(Cl)cc1
active: S. cerevisiae deletion strains, locus YKR001C, strain vps1, hits give low values 1.14 [resistant] | S. cerevisiae deletion strains, locus YLR039C, strain RIC1, hits give low values 1.61 [resistant] | S. cerevisiae deletion strains, locus YLR262C, strain YPT6, hits give low values 1.85 [resistant] | S. cerevisiae deletion strains, locus YLR268W, strain sec22, hits give low values 1.15 [resistant] | S. cerevisiae deletion strains, locus YLR418C, strain cdc73, hits give low values 1.21 [resistant] | S. cerevisiae deletion strains, locus YOR184W, strain ser1, hits give low values 1.15 [resistant]
inactive: S. cerevisiae deletion strains, locus YKL009W, strain mrt4, hits give low values 1.04 | S. cerevisiae deletion strains, locus YKL068W, hits give low values 1 | S. cerevisiae deletion strains, locus YKL085W, strain MDH1 (second series), hits give low values 1.01 | S. cerevisiae deletion strains, locus YKL085W, strain MDH1, hits give low values 1.01 | S. cerevisiae deletion strains, locus YKL160W, strain elf1, hits give low values 0.972 | S. cerevisiae deletion strains, locus YKL190W, strain CNB1, hits give low values 1.01 | S. cerevisiae deletion strains, locus YKR026C, strain gcn3, hits give low values 0.948 | S. cerevisiae deletion strains, locus YKR091W, strain srl3, hits give low values 0.969 | S. cerevisiae deletion strains, locus YLL001W, strain dnm1, hits give low values 0.959 | S. cerevisiae deletion strains, locus YLL026W, hits give low values 0.969 | S. cerevisiae deletion strains, locus YLL041C, strain sdh2, hits give low values 0.961 | S. cerevisiae deletion strains, locus YLR027C, strain aat2, hits give low values 0.972 | S. cerevisiae deletion strains, locus YLR058C, strain SHM2, hits give low values 1.02 | S. cerevisiae deletion strains, locus YLR102C, strain apc9, hits give low values 1.02 | S. cerevisiae deletion strains, locus YLR113W, strain HOG1, hits give low values 0.971 | S. cerevisiae deletion strains, locus YLR221C, strain rsa3, hits give low values 0.987 | S. cerevisiae deletion strains, locus YLR258W, strain gsy2, hits give low values 0.965 | S. cerevisiae deletion strains, locus YLR262C, strain YPT6 (second series), hits give low values 1.08 | S. cerevisiae deletion strains, locus YLR320W, strain mms22, hits give low values 1.01 | S. cerevisiae deletion strains, locus YLR330W, strain CHS5, hits give low values 1.02 | S. cerevisiae deletion strains, locus YLR342W, strain FKS1 (second series), hits give low values 0.953 | S. cerevisiae deletion strains, locus YLR342W, strain FKS1, hits give low values 0.97 | S. cerevisiae deletion strains, locus YLR357W, strain rsc2, hits give low values 1.01 | S. cerevisiae deletion strains, locus YLR370C, strain arc18, hits give low values 0.962 | S. cerevisiae deletion strains, locus YLR371W, strain rom2, hits give low values 1.02 | S. cerevisiae deletion strains, locus YLR384C, strain iki3, hits give low values 0.983 | S. cerevisiae deletion strains, locus YML016C, strain PPZ1, hits give low values 1.02 | S. cerevisiae deletion strains, locus YML032C, strain rad52, hits give low values 1.07 | S. cerevisiae deletion strains, locus YML120C, strain ndi1, hits give low values 0.966 | S. cerevisiae deletion strains, locus YML124C, strain tub3, hits give low values 1.04 | S. cerevisiae deletion strains, locus YMR058W, strain fet3, hits give low values 0.976 | S. cerevisiae deletion strains, locus YMR078C, strain ctf18, hits give low values 1.05 | S. cerevisiae deletion strains, locus YMR125W, strain sto1, hits give low values 0.965 | S. cerevisiae deletion strains, locus YMR129W, hits give low values 0.973 | S. cerevisiae deletion strains, locus YMR205C, strain PFK2, hits give low values 0.986 | S. cerevisiae deletion strains, locus YMR223W, strain ubp8, hits give low values 1.04 | S. cerevisiae deletion strains, locus YMR231W, strain pep5, hits give low values 0.976 | S. cerevisiae deletion strains, locus YMR263W, strain SAP30, hits give low values 1.05 | S. cerevisiae deletion strains, locus YMR307W, strain GAS1, hits give low values 0.963 | S. cerevisiae deletion strains, locus YNL067W, strain RPL9B, hits give low values 1.06 | S. cerevisiae deletion strains, locus YNL071W, strain lat1, hits give low values 0.988 | S. cerevisiae deletion strains, locus YNL128W, strain TEP1, hits give low values 1.03 | S. cerevisiae deletion strains, locus YNL153C, strain GIM3, hits give low values 1.03 and 0.882 | S. cerevisiae deletion strains, locus YNL175C, strain NOP13, hits give low values 0.949 | S. cerevisiae deletion strains, locus YNL183C, strain NPR1, hits give low values 0.962 | S. cerevisiae deletion strains, locus YNL197C, strain WHI3, hits give low values 0.954 | S. cerevisiae deletion strains, locus YNL209W, strain ssb2, hits give low values 0.974 | S. cerevisiae deletion strains, locus YNL224C, strain SQS1, hits give low values 1.01 | S. cerevisiae deletion strains, locus YNL233W, strain BNI4, hits give low values 1.07 | S. cerevisiae deletion strains, locus YNL248C, strain rpa49, hits give low values 0.996 | S. cerevisiae deletion strains, locus YNL250W, strain rad50, hits give low values 1.01 | S. cerevisiae deletion strains, locus YNL271C, strain bni1, hits give low values 1.04 | S. cerevisiae deletion strains, locus YNL298W, strain CLA4, hits give low values 1.02 | S. cerevisiae deletion strains, locus YNL307C, strain MCK1, hits give low values 1.05 | S. cerevisiae deletion strains, locus YNL322C, strain KRE1 (second series), hits give low values 0.977 | S. cerevisiae deletion strains, locus YNL322C, strain KRE1, hits give low values 1.02 | S. cerevisiae deletion strains, locus YNR049C, strain mso1, hits give low values 0.955 | S. cerevisiae deletion strains, locus YNR052C, strain pop2, hits give low values 1.07 | S. cerevisiae deletion strains, locus YOL006C, strain TOP1, hits give low values 1.01 | S. cerevisiae deletion strains, locus YOL012C, strain htz1 1.88 | S. cerevisiae deletion strains, locus YOL147C, strain pex11, hits give low values 1.03 | S. cerevisiae deletion strains, locus YOR001W, strain rrp6, hits give low values 0.947 | S. cerevisiae deletion strains, locus YOR061W, strain CKA2, hits give low values 1.03 | S. cerevisiae deletion strains, locus YOR069W, strain VPS5, hits give low values 1 | S. cerevisiae deletion strains, locus YOR070C, strain gyp1, hits give low values 0.984 | S. cerevisiae deletion strains, locus YOR080W, strain dia2, hits give low values 0.952 | S. cerevisiae deletion strains, locus YOR083W, strain WHI5 (second series), hits give low values 0.994 | S. cerevisiae deletion strains, locus YOR083W, strain WHI5, hits give low values 0.979 | S. cerevisiae deletion strains, locus YOR106W, strain vam3, hits give low values 1 | S. cerevisiae deletion strains, locus YOR136W, strain idh2, hits give low values 1.03 | S. cerevisiae deletion strains, locus YOR144C, strain elg1, hits give low values 1.02 | S. cerevisiae deletion strains, locus YOR231W, strain MKK1, hits give low values 1.05 | S. cerevisiae deletion strains, locus YOR265W, strain rbl2, hits give low values 0.964 | S. cerevisiae deletion strains, locus YOR270C, strain vph1, hits give low values 0.884 | S. cerevisiae deletion strains, locus YOR290C, strain snf2, hits give low values 0.962 | S. cerevisiae deletion strains, locus YOR316C, strain cot1, hits give low values 1.02 | S. cerevisiae deletion strains, locus YPL051W, strain arl3, hits give low values 0.986 | S. cerevisiae deletion strains, locus YPL055C, strain LGE1, hits give low values 1.06 and 1.03 | S. cerevisiae deletion strains, locus YPL078C, strain atp4, hits give low values 0.973 | S. cerevisiae deletion strains, locus YPL106C, strain sse1, hits give low values 0.878 | S. cerevisiae deletion strains, locus YPL240C, strain hsp82, hits give low values 0.957 | S. cerevisiae deletion strains, locus YPL241C, strain CIN2, hits give low values 1.01 | S. cerevisiae deletion strains, locus YPL256C, strain CLN2, hits give low values 1.1 | S. cerevisiae deletion strains, locus YPR119W, strain clb2, hits give low values 1.03 | S. cerevisiae deletion strains, locus YPR141C, strain kar3, hits give low values 1.02 | S. cerevisiae deletion strains, locus YPR163C, strain tif3, hits give low values 1.06 | S. cerevisiae deletion strains, locus YPR167C, strain met16, hits give low values 1.05 | S. cerevisiae deletion strains, strain wtn01, hits give low values 1.04 | S. cerevisiae strains, strain wild type, hits give low values 1.03
